Screening results as filed in PubChem BioAssay.
CHX counter: counter-screen for Shiga toxin inhibitors: cycloheximide protein synthesis inhibition. cell reporter, cycloheximide protein synthesis inhibition counterscreen. max response, %. 12% of 300,000 active; in the data active means max response mostly above about 13%, no sharp cut-off; inactive means mostly below about 14%; further: read at 38.3 µM for the half of the compounds with a filed dose; 0% is about no effect
Tb PYK inh: T. brucei pyruvate kinase inhibition. Q57TT1. TbPYK enzyme, Kinase-Glo Plus ATP luminescence, 45 min. Potency, µM (titrated, usually from 76.8 µM), without a hit: at the top dose activity, negative = inhibition, hits mostly inhibitors. 0.12% of 410,000 active. AID 624173; further: potency means the concentration at half of the fitted maximal effect; on the % scale 0 is the no-effect control and ±100 the full control effect; nearly all actives have a fitted effect of over 50% in size
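Activity of T. brucei pyruvate kinase was followed by Kinase-Glo Plus luminescence after the enzyme reacted 45 min at room temperature with 130 uM ADP (final) and substrate. Test compounds were added before ADP at multiple concentrations.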
Giardia FBPA inh: Giardia lamblia aldolase inhibition. A8B2U2. purified Giardia FBPA. Potency, µM (titrated, usually from 59.6 µM), for inactives: at the top dose activity, negative = inhibition, usual class: inhibitors. 0.71% of 290,000 active. AID 2451; further: potency means the concentration at half of the fitted maximal effect; on the % scale 0 is the no-effect control and ±100 the full control effect; nearly all actives have a fitted effect of over 55% in size
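Giardia FBPA (40 nM reagent) was preincubated 10 min at RT with compound (up to 57.5 uM final), then substrate plus GAPDH/TPI/NAD/arsenate coupling system with diaphorase/resazurin was added; resorufin fluorescence (525/598 nm) was read after 20 min.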
LmPK inhibitor: LmPK (Leishmania mexicana) enzyme inhibition. 0.37% of 290,000 active. AID 1721. Potency, µM (series often up to 57.5 µM), for the others: at the top dose activity change, negative = inhibition, hits mostly inhibitors. Q27686. purified LmPK, Kinase-Glo ATP luminescence, 1 h; further: potency means the concentration at half of the fitted maximal effect; on the % scale 0 is the no-effect control and ±100 the full control effect
Target sequence (Q27686 whole entry, looked up): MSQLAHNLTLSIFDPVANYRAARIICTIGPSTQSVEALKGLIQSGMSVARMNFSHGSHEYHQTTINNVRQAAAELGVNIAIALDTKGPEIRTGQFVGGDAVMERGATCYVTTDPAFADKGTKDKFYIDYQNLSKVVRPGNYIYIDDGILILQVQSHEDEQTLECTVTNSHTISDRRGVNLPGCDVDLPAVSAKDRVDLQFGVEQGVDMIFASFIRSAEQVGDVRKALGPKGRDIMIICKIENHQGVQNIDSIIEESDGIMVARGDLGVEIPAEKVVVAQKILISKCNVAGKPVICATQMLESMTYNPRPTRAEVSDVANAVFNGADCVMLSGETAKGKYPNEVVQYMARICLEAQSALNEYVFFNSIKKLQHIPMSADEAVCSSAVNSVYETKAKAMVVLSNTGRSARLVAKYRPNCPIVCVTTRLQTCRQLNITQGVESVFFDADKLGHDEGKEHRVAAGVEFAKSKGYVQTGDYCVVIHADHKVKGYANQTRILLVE
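Kinase-Glo luminescence read after 1 h RT reaction of 0.1 nM LmPK with 0.5 mM PEP and 0.1 mM ADP. Activity scaled between uninhibited and enzyme-free controls.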
Shiga inhibitor: inhibitors of Shiga toxin in Vero cells | Vero cells, Shiga toxin protein synthesis inhibition reporter | AID 2315 | inhibition, % at 38.7 µM | 9.2% of 290,000 active; in the data active means inhibition mostly above about 28%, no sharp cut-off; inactive means mostly below about 43%; further: 0% is about no effect
RE007 growth inh: less growth of the S. pombe RE007 Vpr strain; S. pombe RE007 Vpr strain, BacTiter-Glo ATP luminescence, 24 h; Potency, µM (doses to about 92.2 µM), for inactives: at the highest dose activity change, negative = less growth, usual class: inhibitors; 0.21% of 360,000 active; active means well fitted falling curve with a large enough effect; further: potency means the concentration at half of the fitted maximal effect; on the % scale 0 is the no-effect control and ±100 the full control effect; nearly all actives have a fitted effect of over 50% in size
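Fission yeast strain RE007, carrying one chromosomally integrated HIV-1 vpr copy, was seeded at OD 0.01 in PMG+AL medium with 23 nL pinned compound. After 24 h at 30 °C and 99% humidity, viability was read by BacTiter-Glo luminescence.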
The depositor's hits bear a star; [ ] = remark or other dose. This excerpt belongs to a sample that is enriched for hits. Unless noted, the call rests on the fitted dose curve; in most records, active means well fitted curve in the direction sought with a large enough effect; inconclusive means small, poorly fitted or top-dose-only effect, or another doubt; inactive means no such curve, though single readings can be large; an effect the other way counts as inactive or inconclusive.

Screening O=c1c(O)c(-c2cc(O)c(O)c(O)c2)oc2cc(O)cc(O)c12 returned Tb PYK inh inconclusive, Giardia FBPA inh inconclusive and RE007 growth inh 14%.
`Cc1nc2ccccn2c1C(=O)Nc1ccc2c(c1)OCCO2` gave CHX counter 45*, Tb PYK inh -4%, Giardia FBPA inh -8%, LmPK inhibitor -13%, Shiga inhibitor 112* and RE007 growth inh 5%.
Screening Cc1nc(-c2ccc(Cl)cc2)sc1C(=O)O returned CHX counter 25, Tb PYK inh -1%, Giardia FBPA inh 18%, LmPK inhibitor -4%[11.5 µM], Shiga inhibitor 91* and RE007 growth inh 3%.
`CCCn1nnc(NC(=O)c2ccc(-c3cccc(Cl)c3)o2)n1` gave CHX counter 41*, Tb PYK inh 4%, Giardia FBPA inh 0%, LmPK inhibitor -2%, Shiga inhibitor 140* and RE007 growth inh 4%.
Screening COC(=O)c1ccc(NC(=O)c2ccc3c(c2)OCO3)cc1 returned CHX counter 24*, Tb PYK inh 4%, Giardia FBPA inh 0%, LmPK inhibitor -10%, Shiga inhibitor 43* and RE007 growth inh 1%.
For Cc1ccc(OCCCC(=O)Nc2nc3ccccc3[nH]2)cc1 the results were CHX counter 6, Tb PYK inh 3%, Giardia FBPA inh 4%, LmPK inhibitor 2%, Shiga inhibitor 5 and RE007 growth inh 3%.
CCC1CCCCN1C(=O)CSc1nnc(-c2cccc(Cl)c2)o1 (centres undefined) was read as CHX counter 29*, Tb PYK inh -6%, Giardia FBPA inh 3%, LmPK inhibitor 3%, Shiga inhibitor 98* and RE007 growth inh -8%.
For COc1ccc(C=C2C(=O)c3ccccc3C2=O)cc1O the results were CHX counter 38*, Tb PYK inh inconclusive, Giardia FBPA inh -14%, LmPK inhibitor inconclusive, Shiga inhibitor 115* and RE007 growth inh inconclusive.
Screening O=C(COC(=O)CNC(=O)c1ccc(Cl)cc1Cl)NNC(=O)c1ccccc1F returned Tb PYK inh 0% and RE007 growth inh -9%.
For COCCn1c(C)cc(/C=C(\C#N)C(=O)OCC(=O)Nc2ccc(S(N)(=O)=O)cc2)c1C the results were Tb PYK inh -4% and RE007 growth inh -6%.
COc1ccccc1-c1noc(CCCC(=O)Nc2cc(C)ccc2C)n1 was read as Tb PYK inh 3%.
For COc1cccc(-c2ccc3c(N)c(C(=O)NC4CC4)sc3n2)c1 the results were CHX counter 37*, Tb PYK inh -17%, Giardia FBPA inh -7%, LmPK inhibitor 3%, Shiga inhibitor 104* and RE007 growth inh 9%.
`S=C(Sc1ccc(Cl)cc1)Sc1ccc(Cl)cc1` gave CHX counter 21*, Giardia FBPA inh -9%, LmPK inhibitor 1% and Shiga inhibitor 21.
`COc1ccc(NC(=O)c2ccco2)cc1NC(=O)c1cccc(C)c1OC` gave Tb PYK inh 0%.
CCCc1cc(C(=O)Nc2nnc(C)s2)cs1 was read as CHX counter 33*, Tb PYK inh 2%, Giardia FBPA inh 0%, LmPK inhibitor 3%, Shiga inhibitor 128* and RE007 growth inh -6%.
Cc1ccc(/C=C/C(=O)N2CCN(S(=O)(=O)c3ccc(C)c(C)c3)CC2)o1 was read as CHX counter -2, Tb PYK inh 14µM*, Giardia FBPA inh -12%, LmPK inhibitor 7%, Shiga inhibitor -3 and RE007 growth inh 25%.
For O=C(Oc1ccccc1)c1ccc2nsnc2c1 the results were CHX counter 53*, Tb PYK inh 3%, Giardia FBPA inh -5%, LmPK inhibitor -15%, Shiga inhibitor 75* and RE007 growth inh -21%.
